{"source": "the supplement of paper PMC9135407", "system": "primary human hepatic stellate cells (donor 1)", "test": "scaled lipid accumulation score (0 = DMSO-like, 1 = nortriptyline-like); higher = stronger HSC inactivation (lipid re-accumulation), active = hit call of the paper", "details": "48 h", "key": {"[1]": {"details": "library stock concentration: 1 mM"}, "[2]": {"details": "library stock concentration: 3.33 mM"}, "[3]": {"details": "library stock concentration: 10 mM"}, "[4]": {"details": "library stock concentration: 400 uM"}, "[5]": {"details": "library stock concentration: 2 mM"}}, "note": "“And” between values parts separate entries of the source, which are not always exact repeats. Equal entries are not always repeated. Structures can show the parent of a compound that is named as a salt. About 620 (11%) of roughly 5,800 compounds showed activity. Many of the other results were omitted from the sample, so actives are more common in it than they were. Unmarked numbers belong to inactive results.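 The calls were made as follows: active = score above a cut-off or among the top three wells of a plate; in these data no inactive exceeds 0.85.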"}
{"smiles": "CCCCCCCCCC(=O)OCC(CO)OC(=O)CCCCCCCCC", "note": "(configuration not stated) [1,2-Didecanoyl-glycerol (10:0)]", "values": [{"measurement": "scaled lipid accumulation score", "setting": "[1]", "result": "≤ -0.021"}]}
{"smiles": "CCCCCCCCCC(=O)OCC(CO)OC(=O)CCCCCCCCC", "note": "(configuration not stated) [1,2-Didecanoyl-sn-glycerol]", "values": [{"measurement": "scaled lipid accumulation score", "setting": "[1]", "result": "≤ 0"}]}
{"smiles": "CCCCCC(O)C=CC1CC2CC(C1CC=CCCCC(=O)O)C2(C)C", "note": "[15(R)-Pinane Thromboxane A2]", "values": [{"measurement": "scaled lipid accumulation score", "setting": "[1]", "result": "≤ 0"}]}
{"smiles": "Cc1onc(-c2ccccc2)c1-c1ccc(S(N)(=O)=O)cc1", "note": "[Valdecoxib]", "values": [{"measurement": "scaled lipid accumulation score", "setting": "[2]", "result": "≤ 0"}, {"measurement": "scaled lipid accumulation score", "setting": "[3]", "result": "0.226 and 0.088"}]}
{"smiles": "Cc1onc(-c2ccccc2)c1-c1ccc(S(N)(=O)=O)cc1", "values": [{"measurement": "scaled lipid accumulation score", "setting": "[3]", "result": "≤ 0"}]}
{"smiles": "CCCCCCCCCCCCCCCC(=O)OC", "note": "[Palmitic Acid methyl ester]", "values": [{"measurement": "scaled lipid accumulation score", "setting": "[1]", "result": 0.031}]}
{"smiles": "O=P(O)(O)OC1C(O)C(OP(=O)(O)O)C(O)C(OP(=O)(O)O)C1O", "note": "[D-myo-Inositol-1,3,5-triphosphate (sodium salt)]", "values": [{"measurement": "scaled lipid accumulation score", "setting": "[1]", "result": 0.025}]}
{"smiles": "O=C(O)Cc1sc(-c2ccccc2)nc1-c1ccc(Cl)cc1", "note": "[Fentiazac]", "values": [{"measurement": "scaled lipid accumulation score", "setting": "library stock concentration: 6.1 mM", "result": 0.006}]}
{"smiles": "CCCCC[C@H](O)/C=C/[C@H]1CCC(=O)[C@@H]1CCCCCCC(=O)O", "note": "[11-deoxy Prostaglandin E1]", "values": [{"measurement": "scaled lipid accumulation score", "setting": "[1]", "result": 0.015}]}
{"smiles": "CC(C)=CCC[C@](C)(O)C1CC=C(C)CC1", "note": "(some centres not stated) [Bisabolol]", "values": [{"measurement": "scaled lipid accumulation score", "setting": "[3]", "result": 0.049}]}
{"smiles": "Cl.Cl.NC1(c2ccc(-c3nc4ccn5c(=O)[nH]nc5c4cc3-c3ccccc3)cc2)CCC1", "note": "[listing 1 of 2 here]", "values": [{"measurement": "scaled lipid accumulation score", "setting": "[2]", "result": "1.35 (active)"}, {"measurement": "scaled lipid accumulation score", "setting": "[3]", "result": "1.02 (active)"}]}
{"smiles": "Cl.Cl.NC1(c2ccc(-c3nc4ccn5c(=O)[nH]nc5c4cc3-c3ccccc3)cc2)CCC1", "note": "[listing 2 of 2 here]", "values": [{"measurement": "scaled lipid accumulation score", "setting": "[4]", "result": "1.07 (active)"}, {"measurement": "scaled lipid accumulation score", "setting": "[5]", "result": "1.23 (active)"}]}
{"smiles": "O=C1C(=Cc2ccc(O)cc2)C2=Nc3ccccc3C2=C1C1=C2C(=Nc3ccccc32)C(=Cc2ccc(O)cc2)C1=O", "note": "[Scytonemin, Lyngbya sp.]", "values": [{"measurement": "scaled lipid accumulation score", "setting": "[2]", "result": "≤ 0"}]}
{"smiles": "COc1ccc2cc(C(C)C(=O)O)ccc2c1", "note": "(stereo not drawn) [Naproxen(+)]", "values": [{"measurement": "scaled lipid accumulation score", "setting": "library stock concentration: 8.7 mM", "result": 0.014}, {"measurement": "scaled lipid accumulation score", "setting": "[3]", "result": "≤ 0"}]}
{"smiles": "CCCCCC(=O)CC[C@@H]1[C@@H](C/C=C\\CCCC(=O)OC(C)C)[C@@H](O)C[C@H]1O", "values": [{"measurement": "scaled lipid accumulation score", "setting": "[1]", "result": "≤ 0"}]}
{"smiles": "Nc1nc2[nH]c(=O)[nH]c2c(=O)[nH]1", "note": "[8-hydroxy Guanine (hydrochloride)]", "values": [{"measurement": "scaled lipid accumulation score", "setting": "[1]", "result": "≤ 0"}]}
{"smiles": "CCCCC1C(=O)CCC2C(CCCCCCC(=O)O)C(=O)CC12", "note": "(configuration not stated) [Bicyclo Prostaglandin E1]", "values": [{"measurement": "scaled lipid accumulation score", "setting": "[1]", "result": "≤ 0"}]}
{"smiles": "CCCCCCCCCCCC(=O)NC[C@]1(C)CCC[C@]2(C)c3ccc(C(C)C)cc3CCC12", "note": "(some centres not stated) [Lauric Acid Leelamide]", "values": [{"measurement": "scaled lipid accumulation score", "setting": "[1]", "result": 0.012}]}
{"smiles": "CC(C)c1ccc2c(c1)CC[C@H]1[C@](C)(CN)CCC[C@]21C.Cl", "note": "[Leelamine (hydrochloride)]", "values": [{"measurement": "scaled lipid accumulation score", "setting": "[1]", "result": "0.297 (active)"}]}
{"smiles": "CC(C)c1ccc2c(c1)CC[C@H]1[C@](C)(CN)CCC[C@]21C", "note": "[Lylamine hydrochloride]", "values": [{"measurement": "scaled lipid accumulation score", "setting": "[3]", "result": 0.527}]}
{"smiles": "CN(C)C(=O)c1ccc(S(=O)(=O)c2ccc(NC(=O)C(C)(O)C(F)(F)F)c(Cl)c2)cc1", "note": "(configuration not stated)", "values": [{"measurement": "scaled lipid accumulation score", "setting": "[2]", "result": "≤ -0.009"}, {"measurement": "scaled lipid accumulation score", "setting": "[3]", "result": "≤ 0"}]}
{"smiles": "CCCC/C=C/C=C/C=C\\CCCCCCCC(=O)O", "note": "[9(Z),11(E),13(E)-Octadecatrienoic Acid]", "values": [{"measurement": "scaled lipid accumulation score", "setting": "[1]", "result": "≤ 0"}]}
{"smiles": "Cc1ccc(NC(=O)Nc2cc(C(F)(F)F)ccc2F)cc1Nc1ccc2c(c1)NC(=O)C2=Cc1ccc[nH]1", "values": [{"measurement": "scaled lipid accumulation score", "setting": "[5]", "result": "1.14 (active)"}, {"measurement": "scaled lipid accumulation score", "setting": "[3]", "result": "1.61 (active)"}]}
{"smiles": "Cc1ccc(NC(=O)Nc2cc(C(F)(F)F)ccc2F)cc1Nc1ccc2c(c1)NC(=O)/C2=C\\c1ccc[nH]1", "values": [{"measurement": "scaled lipid accumulation score", "setting": "library stock concentration: 80 uM", "result": 0.038}, {"measurement": "scaled lipid accumulation score", "setting": "[4]", "result": 0.353}]}
{"smiles": "O=C1Nc2ccc(-c3cccnc3)cc2/C1=C/c1ccc[nH]1", "note": "[JAK3 Inhibitor VI]", "values": [{"measurement": "scaled lipid accumulation score", "setting": "[2]", "result": "≤ 0"}]}
{"smiles": "CCCCc1c(-c2ccc(OC)cc2)[nH]c2nccnc12", "note": "[Aloisine, RP106]", "values": [{"measurement": "scaled lipid accumulation score", "setting": "[2]", "result": 0.036}]}
{"smiles": "N#C/C(=C(/N)Sc1ccccc1N)c1cccc(C(O)c2ccncc2)c1", "note": "(configuration not stated) [MEK Inhibitor I]", "values": [{"measurement": "scaled lipid accumulation score", "setting": "[2]", "result": "≤ 0"}]}
{"smiles": "OCCN1CCN(CCCN2c3ccccc3Sc3ccc(Cl)cc32)CC1", "note": "[Perphenazine] [listing 1 of 2 here]", "values": [{"measurement": "scaled lipid accumulation score", "setting": "[3]", "result": "0.916 (active)"}]}
{"smiles": "NC(=O)N1c2ccccc2C=Cc2ccccc21", "values": [{"measurement": "scaled lipid accumulation score", "setting": "[3]", "result": "≤ 0"}]}
{"smiles": "NC(=O)N1c2ccccc2C=Cc2ccccc21", "note": "[Carbamazepine]", "values": [{"measurement": "scaled lipid accumulation score", "result": "≤ 0"}, {"measurement": "scaled lipid accumulation score", "setting": "[2]", "result": 0.025}, {"measurement": "scaled lipid accumulation score", "setting": "[3]", "result": "≤ 0 and 0.28"}]}
{"smiles": "CN1CCN(CCCN2c3ccccc3Sc3ccc(Cl)cc32)CC1", "note": "[Prochlorperazine edisylate]", "values": [{"measurement": "scaled lipid accumulation score", "setting": "library stock concentration: 3.5 mM", "result": 0.713}, {"measurement": "scaled lipid accumulation score", "setting": "[3]", "result": 0.523}]}
{"smiles": "Cl.Cl.OCCN1CCN(CCCN2c3ccccc3C=Cc3ccccc32)CC1", "note": "[Opipramol dihydrochloride]", "values": [{"measurement": "scaled lipid accumulation score", "setting": "[3]", "result": "0.885 (active)"}]}
{"smiles": "CN1CCN(CCCN2c3ccccc3Sc3ccc(Cl)cc32)CC1", "note": "[Prochlorperazine dimaleate]", "values": [{"measurement": "scaled lipid accumulation score", "result": 0.696}, {"measurement": "scaled lipid accumulation score", "setting": "[3]", "result": 0.815}]}
{"smiles": "OCCN1CCN(CCCN2c3ccccc3Sc3ccc(Cl)cc32)CC1", "values": [{"measurement": "scaled lipid accumulation score", "setting": "[3]", "result": "0.962 (active)"}]}
{"smiles": "OCCN1CCN(CCCN2c3ccccc3Sc3ccc(Cl)cc32)CC1", "note": "[Perphenazine] [listing 2 of 2 here]", "values": [{"measurement": "scaled lipid accumulation score", "result": 0.75}, {"measurement": "scaled lipid accumulation score", "setting": "library stock concentration: 5 mM", "result": 0.605}, {"measurement": "scaled lipid accumulation score", "setting": "[3]", "result": 0.329}]}
{"smiles": "CCCCC[C@](C)(O)/C=C/[C@H]1C(=O)C[C@H](O)[C@@H]1C/C=C\\CCCC(=O)O", "note": "[15(S)-15-methyl Prostaglandin D2]", "values": [{"measurement": "scaled lipid accumulation score", "setting": "[1]", "result": "≤ 0"}]}
{"smiles": "COC1CCC(C(=O)c2ccc3nc4c(cc3c2)CCCO4)CC1", "note": "(configuration not stated)", "values": [{"measurement": "scaled lipid accumulation score", "setting": "[3]", "result": "≤ -0.001"}]}
{"smiles": "NCC(O)c1ccc(O)c(O)c1", "note": "(configuration not stated)", "values": [{"measurement": "scaled lipid accumulation score", "setting": "[3]", "result": "≤ 0"}]}
{"smiles": "COC(=O)/C=C/c1cccc(N(Cc2ccc(-c3ccc(N(C)C)cc3)cc2)C(=O)C2CCCCC2)c1", "note": "[Fexaramine]", "values": [{"measurement": "scaled lipid accumulation score", "setting": "[3]", "result": 0.006}]}
{"smiles": "CC(NC(=O)Cc1cc(F)cc(F)c1)C(=O)NC1C(=O)N(C)c2ccccc2-c2ccccc21", "note": "(configuration not stated)", "values": [{"measurement": "scaled lipid accumulation score", "setting": "[2]", "result": "≤ 0"}, {"measurement": "scaled lipid accumulation score", "setting": "[3]", "result": 0.235}]}
{"smiles": "N[C@@H](Cc1ccc(O)c(I)c1)C(=O)O", "note": "[3-Iodo-L-tyrosine]", "values": [{"measurement": "scaled lipid accumulation score", "setting": "[3]", "result": "≤ -0.055"}]}
{"smiles": "CCOC(=O)c1ccnc(C(=O)OCC)c1", "values": [{"measurement": "scaled lipid accumulation score", "setting": "[1]", "result": "≤ 0"}]}
{"smiles": "CC/C=C\\C/C=C\\C/C=C\\CCCCCCCCCC(=O)O", "note": "[Eicosatrienoic acid (20:3 n-3)]", "values": [{"measurement": "scaled lipid accumulation score", "setting": "[1]", "result": 0.075}]}
